Structures are written as SMILES. Values without a mark were called inactive. How the calls were made is not given here. Where only a bound is given, the exact number is not on record here.
Potency means the concentration at half of the fitted maximal effect.

For the assay, the system named is HIV-1 nucleocapsid protein NCp7 (binding to TG oligonucleotide). The assay is described as follows: HIV Nucleocapsid (AID 346).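 Further: potency is for inhibitors that block NC binding and lower polarization.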 The settings on record: HIV-1 NC / fluorescein-TGTGTGTG probe, fluorescence polarization. In short, it runs like this:
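Fluorescence polarization binding of 100 nM HIV-1 NC to 10 nM fluorescein-labelled TG4xF oligonucleotide. Buffer was Hepes pH 7.5 with 250mM NaCl, 1uM ZnCl2, TCEP and 2-mercaptoethanol. Compounds were incubated 1 hr at room temperature before the read.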
For orientation: Polarisation of emitted light reports the rotation of a fluorescent probe.
Consider `COc1ccccc1-c1cncnc1N(C)Cc1ccco1`, for which the Potency is more than 20 µM.
Regarding `COC(=O)N1CCC2(CCN(Cc3ccc(C#N)cc3)CC2)CC1`, the Potency was more than 20 µM.
In the case of `c1ccc(CNc2ncncc2-c2ccc3c(c2)OCO3)cc1`, the Potency was more than 20 µM.
In the case of `COCCn1c(=O)cnc2cnc(N3CCNCC3)nc21`, the Potency was more than 20 µM.
Under `COc1ccc(CNc2nc(-c3cccnc3)nc3ccccc23)c(OC)c1` stands more than 20 µM.
Regarding `N#Cc1ccccc1-c1ccc2ncnc(NCc3cccnc3)c2c1`, the Potency is more than 20 µM.
For `O=c1c(-c2cc(F)cc(F)c2)nc2cnc(N3CCNCC3)nc2n1Cc1cccs1`, the Potency is more than 20 µM.
As to `N#CCCn1c(=O)c(-c2ccccc2)nc2cnc(OCc3ccccc3)nc21`, the Potency is more than 20 µM.
On to `COc1ncc2nc(-c3ccc(F)cc3)c(=O)n(Cc3cccs3)c2n1`, for which the Potency is more than 20 µM.
As to `COc1cccc(Cn2c(=O)c(-c3cccs3)nc3cnc(N4CCN(C)CC4)nc32)c1`, the Potency is more than 4 µM.
Under `O=C(Oc1ccccc1)N1CCC[C@@]2(CCN(c3ncccn3)C2)C1` stands more than 20 µM; under `CS(=O)(=O)N1CCC2(CCCN(c3cccc(-c4ccccc4)c3)C2)CC1`, more than 20 µM; under `COc1ccc(C(=O)N2CCC3(CC2)CN(CC(C)C)C3)cc1`, more than 20 µM.
Turning to `O=c1c(-c2cc(F)cc(F)c2)nc2cnc(N3CCOCC3)nc2n1C1CC1`, the Potency was more than 20 µM.
In the case of `O=c1cnc2cnc(Oc3cccc(Cl)c3)nc2n1CCc1ccccc1`, the Potency was more than 20 µM.
Consider `Cc1cnc(CNc2ncnc3ccc(-c4c(C)noc4C)cc23)cn1`, for which the Potency was more than 20 µM.
Under `COc1ccccc1CN1CCCC2(CCN(C(=O)c3ccco3)CC2)C1` stands more than 20 µM.
On to `O=C(c1cc(C(F)(F)F)cc(C(F)(F)F)c1)N1CCC2(CC1)CN(c1ccncc1)C2`, for which the Potency was more than 20 µM.
As for `COc1ccc(NC(=O)N2CC[C@@]3(CCCN(C(=O)c4cccc(F)c4)C3)C2)cc1`, the Potency was more than 20 µM.
Regarding `COc1cccc(Cn2c(=O)c(-c3cc(F)cc(F)c3)nc3cnc(N4CCN(C)CC4)nc32)c1`, the Potency is more than 20 µM.
For `COCCNc1ccnc(-c2ccccc2C)n1`, the Potency was more than 20 µM.
Turning to `COc1ccc(-n2c(=O)c(-c3ccc(F)cc3)nc3cnc(N4CCOCC4)nc32)cc1`, the Potency is more than 20 µM.
For `N#Cc1ccc(CN2CC[C@@]3(CCCN(C(=O)c4ccco4)C3)C2)cc1` the value was more than 20 µM; for `Cn1cccc1C(=O)N1CCC2(CC1)CCN(C(c1ccccc1)c1ccccc1)CC2`, more than 20 µM.
In the case of `CC(=O)N1CCC2(CC1)CCN(c1ccccc1)CC2`, the Potency is more than 20 µM.
`c1ccc(Nc2cc(-c3ccoc3)ncn2)cc1`: the Potency was more than 20 µM.
In the case of `COc1ccc(CNc2cc(-c3ccoc3)ncn2)c(OC)c1`, the Potency was more than 20 µM.
With `COc1ccccc1-c1nc(NCCc2cnc[nH]2)c2ccccc2n1`, the Potency is more than 20 µM.
For `COc1ccccc1CCn1c(=O)c(-c2cccs2)nc2cncnc21`, the Potency is more than 20 µM.
As to `CS(=O)(=O)N1CCC[C@@]2(CCN(c3ncccn3)C2)C1`, the Potency was more than 20 µM.
For the compound `COc1ccc(CNc2ncncc2-c2cccc(NS(C)(=O)=O)c2)c(OC)c1`, the Potency was more than 20 µM.
Turning to `CS(=O)(=O)N1CCC[C@@]2(CCN(C(c3ccccc3)c3ccccc3)C2)C1`, the Potency was more than 20 µM.
Consider `Cc1cccc(CNc2nc(-c3cccc(NS(C)(=O)=O)c3)nc3ccccc23)c1`, for which the Potency is more than 20 µM.
For the compound `Cn1cc(-c2nc3cnc(Oc4cccc(Cl)c4)nc3n(CCC#N)c2=O)c2ccccc21`, the Potency was more than 20 µM.
In the case of `O=C(Nc1ccccc1)N1CC[C@@]2(CCCN(C(=O)c3cnccn3)C2)C1`, the Potency was more than 20 µM.
Regarding `COc1ccc(-c2nc3cnc(Oc4ccccc4)nc3n(Cc3cccs3)c2=O)cc1`, the Potency was more than 20 µM.
Turning to `O=C(c1ccco1)N1CCC2(CC1)CN(c1ccccn1)C2`, the Potency is more than 20 µM.
For the compound `COC(=O)N1CCC2(CCCN(C(=O)Nc3cccc(F)c3)C2)CC1`, the Potency is more than 20 µM.
For `COc1cccc(Cn2c(=O)c(-c3cccs3)nc3cnc(Nc4cccc(OC)c4)nc32)c1`, the Potency is more than 20 µM.
With `COCCNc1ncncc1-c1ccccc1OC`, the Potency was more than 20 µM.

These data come from PubChem BioAssay (NCATS).
